Pol kappa inh-1 – inhibitors of human DNA polymerase kappa. Potency, µM (doses to about 107 µM), without a hit: at the top dose activity, negative = inhibition, hits mostly inhibitors. Q9UBT6. 400,000 compounds, 0.53% hits. purified Pol kappa, fluorescent DNA synthesis assay, 10 min; note: potency is the fitted concentration of half-maximal effect; % is set by controls: 0 for no effect and ±100 for the full control effect
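Fluorescent qHTS in 1536-well format: enzyme (10 nM) and compound sat 15 min at room temperature before 50 nM substrate (final) was added. Signal taken at 0 and 10 min; no-enzyme buffer wells were negative controls.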
FEN1 inh – human FEN1 inhibition. Potency, µM (series often up to 114 µM), for inactives: at the top dose activity change, negative = inhibition, hits mostly inhibitors. P39748. Recombinant FEN1 flap cleavage, fluorescence, 15 min. 390,000 compounds, 0.35% hits; note: potency is the fitted concentration of half-maximal effect; % is set by controls: 0 for no effect and ±100 for the full control effect; nearly all actives have a fitted effect of over 65% in size
Target sequence (P39748 whole entry, looked up): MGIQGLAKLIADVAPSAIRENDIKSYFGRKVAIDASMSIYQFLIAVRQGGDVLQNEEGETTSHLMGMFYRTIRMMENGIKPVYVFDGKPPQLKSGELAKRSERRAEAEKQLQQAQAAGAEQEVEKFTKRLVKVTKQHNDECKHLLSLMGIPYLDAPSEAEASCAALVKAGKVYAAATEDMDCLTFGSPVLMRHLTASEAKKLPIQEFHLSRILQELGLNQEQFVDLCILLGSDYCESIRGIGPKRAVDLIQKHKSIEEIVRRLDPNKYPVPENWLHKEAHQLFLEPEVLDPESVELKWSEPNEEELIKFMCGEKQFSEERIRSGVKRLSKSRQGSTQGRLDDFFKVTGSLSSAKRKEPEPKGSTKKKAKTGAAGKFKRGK
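Recombinant FEN1 (10 nM) was preincubated with pin-transferred compounds for 15 min at room temperature, then flap DNA substrate (50 nM final) was added. Plates were read at 0 and 15 min, and normalized concentration–response data were fitted to a four-parameter Hill equation.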
Pol iota inh – inhibitors of human DNA polymerase iota; Q9UNA4; 390,000 compounds, 1% hits; Pol iota fluorescent replication assay, 10 min; Potency, µM (doses to about 115 µM), inactives show top-dose activity, negative = inhibition, actives largely listed as inhibitors; note: potency is the fitted concentration of half-maximal effect
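Pol iota at 10 nM preincubated 15 min with compounds at room temperature; reaction started with fluorescent substrate, 50 nM final. Fluorescence read kinetically at 0 and 10 min; buffer-only wells as negative control.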
Pol eta inh-1 – DNA polymerase eta (human) inhibition; recombinant Pol eta, fluorescent DNA replication assay; Potency, µM (doses to about 114 µM), inactives show at the top dose activity change, negative = inhibition, most hits filed as inhibitors; 390,000 compounds, 1.2% hits; AID 588591; note: potency is the fitted concentration of half-maximal effect; % is set by controls: 0 for no effect and ±100 for the full control effect
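Fluorescent replication assay: 50 nM final substrate added after a 15 min room-temperature compound preincubation with 10 nM enzyme. Signal taken at 0 min and again at 10 min.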
PGK inhibitor – T. brucei PGK inhibition. P07378. PGK/GAPDH coupled, Kinase-Glo luminescence, 60 min. Potency, µM (series often up to 57.5 µM), for the others: top-dose activity change, negative = inhibition, usual class: inhibitors. 380,000 compounds, 0.043% hits. AID 602233; note: potency is the fitted concentration of half-maximal effect; % is set by controls: 0 for no effect and ±100 for the full control effect; nearly all actives have a fitted effect of over 60% in size
Target sequence (P07378 whole entry, looked up): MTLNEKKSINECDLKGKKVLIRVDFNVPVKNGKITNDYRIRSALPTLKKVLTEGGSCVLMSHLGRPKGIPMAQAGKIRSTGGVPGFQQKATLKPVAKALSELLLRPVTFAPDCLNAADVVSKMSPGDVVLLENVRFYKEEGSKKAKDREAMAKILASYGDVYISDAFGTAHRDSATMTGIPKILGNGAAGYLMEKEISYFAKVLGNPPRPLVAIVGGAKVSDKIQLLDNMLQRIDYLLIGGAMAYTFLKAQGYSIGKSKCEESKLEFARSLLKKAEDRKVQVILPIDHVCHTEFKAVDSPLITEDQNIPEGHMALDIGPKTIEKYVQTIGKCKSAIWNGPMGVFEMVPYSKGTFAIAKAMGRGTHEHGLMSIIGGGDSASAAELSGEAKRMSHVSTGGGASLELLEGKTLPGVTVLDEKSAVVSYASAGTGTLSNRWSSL
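Recombinant glycosomal PGK reaction used 1,3-bisphosphoglycerate generated in-well by GAPDH (100nM final) in 100mM TEA pH 7.6, 5mM MgCl2, 0.01% Tween-20. After 60 minutes at room temperature, ATP was read by Kinase-Glo Plus luminescence end-point.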
Pol beta inh – inhibitors of human DNA polymerase beta. Pol beta primer extension/strand displacement, fluorescence kinetic. Potency, µM (doses to about 114 µM), without a hit: top-dose activity change, negative = inhibition, usual class: inhibitors. 340,000 compounds, 1.3% hits. AID 485314; note: potency is the fitted concentration of half-maximal effect; % is set by controls: 0 for no effect and ±100 for the full control effect
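Enzyme-only controls used 10 nM Pol beta; buffer lacking enzyme served as negative control. Compound preincubated 15 min, then 50 nM substrate added; 0 and 10 min reads at room temperature.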
GALK inh confirm – confirmation of human galactokinase (GALK) inhibitors. shares compounds with Pol eta inh-1. purified GALK, Kinase-Glo ATP depletion luminescence. Potency, µM (series often up to 115 µM), for inactives: top-dose activity, negative = inhibition, hits mostly inhibitors. 150 compounds, 70% hits. AID 2015
GALK redox cs – generates H2O2 by redox cycling, flagging GALK artifacts; Potency, µM (top dose mostly 115 µM), inactives show top-dose activity change, negative = H2O2 signal, most hits filed as inhibitors; shares compounds with Pol eta inh-1; AID 2035; Phenol red-HRP H2O2 redox cycling, absorbance 600 nm; 150 compounds, 40% hits
HEK293 viability – counter-screen for GALK inhibitors: HEK293 cell cytotoxicity; HEK-293 viability, ATP luminescence (CellTiter-Glo), 24/48 h; Potency, µM (series often up to 46.1 µM), for inactives: top-dose activity change, negative = cytotoxicity, usual class: inhibitors; 170 compounds, 10% hits; shares compounds with Pol eta inh-1; AID 2547; note: potency is the fitted concentration of half-maximal effect; % is set by controls: 0 for no effect and ±100 for the full control effect
Pol kappa inh-2 – confirmation of human DNA polymerase kappa inhibitors; shares compounds with Pol eta inh-1; purified Pol-kappa, fluorescent strand-displacement substrate; Potency, µM, most hits filed as inhibitors; 920 compounds, 76% hits; note: potency is the fitted concentration of half-maximal effect
Pol eta inh-2 – confirmation of human DNA polymerase eta inhibitors | shares compounds with Pol eta inh-1 | Pol eta primer extension, TAMRA/BHQ fluorescence, 10 min | Potency, µM, hits mostly inhibitors | 2,600 compounds, 64% hits; note: potency is the fitted concentration of half-maximal effect
Numbers without * were called inactive; i = inactive; ? = inconclusive; . = no result given; [ ] = dose if it differs, or a comment. Sampled rows, rich in hits. Any-hit rate of the full collection: about 2.4%. Calls come from the whole dose curve; as a rule, active = well fitted curve in the direction sought with a large enough effect; inconclusive = small, poorly fitted or top-dose-only effect, or another doubt; inactive = no such curve, though single readings can be large; an effect the other way counts as inactive or inconclusive.

SMILES	Pol kappa inh-1	FEN1 inh	Pol iota inh	Pol eta inh-1	PGK inhibitor	Pol beta inh	others
O=C(O)c1ccc(Cn2cc(/C=C\[N+](=O)[O-])c3ccccc32)o1	?	-23.4%	8.91µM*	22.4µM*	-4.6%	?	Pol eta inh-2=75.7*
O=C(Cc1ccccc1)Nc1cccc([N+](=O)[O-])c1	-0.5%[60.1 µM]	-2.1%	-3.8%	8.7%	-10.7%	-8.2%
Cc1ccc(C(=O)N/C(=C\c2ccc(Cl)cc2)C(=O)NCCN2CCOCC2)cc1	1.2%	3.9%	87.1%	-7.0%	7.1%	0.4%	GALK inh confirm=-5.5%;GALK redox cs=-1.8%;HEK293 viability=-2.4%
CCn1c(SCC(=O)Nc2ccc(F)cc2)nnc1C1CC1	-14.3%	9.3%	7.9%	1.5%	0.3%	7.2%
N#Cc1c(-c2ccccc2)no[n+]1[O-]	4.8%[19.4 µM]	.	0.5%[58.9 µM]	-9.9%[57.1 µM]	.	5.7%[57.1 µM]
COC(=O)[C@H](CC(C)C)NS(=O)(=O)NC(=O)OC(C)(C)C	8.0%	16.8%	15.7%	.	.	.
O=C(Nc1nncs1)c1cc2c(s1)CCC2	-1.1%	17.1%	-3.7%	-2.1%	-0.5%	-10.1%
O=C(COc1ccccc1C(=O)Nc1cccc(F)c1)Nc1ccc(Br)cc1	-0.3%	3.1%	-9.6%	.	.	.
O=[N+]([O-])c1cc([N+](=O)[O-])c2nonc2c1Nc1ccccc1O	-7.1%	-6.9%	50.0%	-15.7%	-9.8%	-2.3%
CC(Cc1c[nH]c2ccccc12)C(=O)NCc1ccco1 (stereo unspecified)	?	-11.2%	?	20µM*	?	31.6µM*	Pol kappa inh-2=42.3*;Pol eta inh-2=30.1*
N#Cc1c(C(=O)c2cccs2)no[n+]1[O-]	.	.	.	.	.	.	Pol eta inh-2=?
CC1=NN(c2ccc(C)cc2)C(=O)/C1=C/c1ccc(-c2cc([N+](=O)[O-])ccc2O)o1	79.4µM*	-18.5%	20µM*	20µM*	-2.5%	7.08µM*	Pol kappa inh-2=16.8*;Pol eta inh-2=?
S=Cc1ccc(/C=C/c2ccnc3ccccc23)cc1	-20.4%	?	46.8%	.	.	.
O=[N+]([O-])c1ccc(Cl)c2c1C1C=CCC1C(c1ccccn1)N2 (stereo unspecified)	?	-10.2%	?	50.1µM*	-0.9%	35.5µM*	Pol eta inh-2=?
Cc1ccc(S(=O)(=O)N2[C@@H](c3ccc(Br)cc3)C(C(=O)O)=CC[C@H]2c2ccc(Cl)c(Cl)c2)cc1	-17.7%	?	-25.1%	89.1µM*	-5.1%	.	Pol kappa inh-2=?
N=C1/C(=C\c2ccc(OC(=O)c3ccc(F)cc3)cc2)C(=O)N=C2SC(N3CCCC3)=NN12	-26.5%	9.5%	-11.8%	56.2µM*	-0.5%	-0.6%	Pol kappa inh-2=67*
Cc1cccc(OCC(=O)Nc2nnc(S(=O)(=O)N3CCc4ccccc43)s2)c1	?	1.4%	?	89.1µM*	-12.9%	18.4%	Pol eta inh-2=?
CC1OC(OC2C(Oc3c(-c4ccc(O)cc4)oc4cc(O)cc(O)c4c3=O)OC(COC3O[C@@H](C)[C@H](O)[C@@H](O)C3O)C(O)C2O)C(O)C(O)C1O (stereo partly specified)	-2.6%	-12.5%	4.8%	-14.3%	2.1%	.
O=C1Cc2cc(S(=O)(=O)N3CCCCC3)ccc2N1	-5.9%	-4.2%	23.8%	-17.2%	-0.7%	4.7%
Cc1ccc(N(Cc2cccs2)C(=O)c2ccc(OC(C)C)cc2)cc1	-17.6%	0.4%	15.1%	-16.2%	i	4.9%
COC(=O)c1c(-c2ccc(Cl)cc2)noc1N1CCN(c2cccc(OC)c2)CC1	-9.8%[60.1 µM]	-11.2%	?	-7.8%	6.7%	17.2%
COC(=O)c1sc(-c2ccc(C(C)(C)C)cc2)cc1NC(=O)c1ccccc1C(=O)O	2.0%	-8.8%	-19.5%	89.1µM*	-15.4%	?	Pol kappa inh-2=?
COc1cccc(NC(=O)CSc2nc3ccc(NC(=O)c4cccs4)cc3s2)c1	0.0%	-3.5%	34.1%	-20.5%	-4.3%	-17.4%
COc1cccc(CSc2nc(-c3ccccc3OC)nc3c2Cc2c(CO)cnc(C)c2O3)c1	-6.4%	5.2%	10.6%	-8.6%	2.3%	-1.2%
Cc1ccc(/C=N/NS(=O)(=O)c2ccc([N+](=O)[O-])cc2)o1	-11.6%	2.9%	1.5%	-7.7%	-1.7%	-13.2%
SMILES	Pol kappa inh-1	FEN1 inh	Pol iota inh	Pol eta inh-1	PGK inhibitor	Pol beta inh	others
COc1ccc(Cl)cc1NC(=O)N1CCC(CN2CCc3ccccc3C2)CC1	-14.3%	-1.3%	-2.5%	-13.5%	0.6%	14.5%
CC(=O)Nc1ccc(C=NNc2ccc([N+](=O)[O-])cc2S(=O)(=O)Nc2ccccc2C(=O)O)cc1	-42.8%	?	?	50.1µM*	?	.	Pol kappa inh-2=?
O=c1cc(-c2ccccc2O)oc2c1ccc1ccccc12	-7.8%[19.4 µM]	.	.	.	.	.
O=C(N/N=C/c1ccc(N2CCOCC2)c([N+](=O)[O-])c1)c1ccc(F)cc1	-5.6%	-7.7%	4.2%	-7.5%	i	3.7%
CN(C)c1ccc(NC(=O)COC(=O)c2ccc3c(c2)OCO3)cc1	-19.3%	-7.6%	8.5%	-1.7%	-9.0%	.
C=C1CC2C(=O)N(Cc3cc(OC)ccc3OC)C(C(=O)OCC)C1N2C (stereo unspecified)	4.4%	-14.2%	-12.8%	.	.	.
Cc1nc(Nc2nc3ccccc3o2)nc2c1CCC2	-16.7%	-3.2%	2.0%	4.5%	-2.1%	6.7%
COc1ccc(C2C=C(c3cccc(OC)c3)Nc3c(C(=O)Nc4ccccc4)cnn32)cc1 (stereo unspecified)	-20.4%	-1.1%	8.6%	-16.5%	-9.8%	0.3%
COc1ccc(NC(=O)/C(C#N)=C/c2ccc(-c3ccc(Cl)c(C(=O)O)c3)o2)cc1	-26.3%	?	?	22.4µM*	1.0%	-0.3%	Pol kappa inh-2=?

High-throughput results: PubChem, National Center for Advancing Translational Sciences (NCATS)
